Test results published in PubChem BioAssay AID1789 (The Scripps Research Institute Molecular Screening Center, 2009).
The whole screen tested about 290,000 compounds, of which about 2,700 (0.93%) were called active.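 How the source made its calls: active means inhibition above the screen-wide mean plus 3 SD, computed separately per campaign (cut at about 16% in these data); inactive means the rest.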 The sample as a whole holds a higher share of actives than the screen did.

These molecules were tested on Heat shock protein HSP 90 (rabbit reticulocyte lysate; luciferase refolding) (assay: inhibitors of HSP90 chaperone activity – cell lysate, luminescence, primary screen (AID 1789;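 further: 0% = DMSO wells and 100% = 60 µM geldanamycin wells; inhibitors lower the luminescence because luciferase stays unfolded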)). Conditions: 3 h, at 5.6 µM, hits give high values.

inhibition, inactive:
CC(C)CC[n+]1ccn(C2=C([O-])c3ccccc3C(=O)/C2=N\S(=O)(=O)c2ccccc2)c1 6.11%, COCCC(=O)N1CCC(Oc2ccc(C(=O)NCc3ccon3)cc2)CC1 -1.71%, Clc1c(OCCCn2ccnc2)ccc2ccccc12 1.78%, O=C(Cn1nc(C(=O)O)c2ccccc2c1=O)Nc1ccc(F)cc1 0.16%, CC1CCCCN1CCCNc1ccc(C(CC(N)=O)NC(=O)c2ccccc2)cc1[N+](=O)[O-] (centres undefined) -2.66%, c1ccc(NCc2cccc3ccccc23)nc1 -0.19%, COCC1CCN(C(=O)C2CCC(=O)N(Cc3cccc(C(F)(F)F)c3)C2)CC1 (centres undefined) 2.25%, COC(=O)[C@@H](Cc1ccccc1)NC(=O)NCCc1ccccc1 5.73%, COCC1CCCN(C(=O)c2ccc3oc(C(C)C)nc3c2)C1 (centres undefined) 2.21%, CC(C)C[C@H](NC(=O)C1CC(=O)N(c2ccc3c(c2)OCCO3)C1)C(=O)NC1CCCC1 (some centres undefined) -1.77%, O=C(Nc1cccc(Cl)c1)C1CCCN(c2cnccn2)C1 (centres undefined) -2.56%, COc1ccc(-c2nc3cc([N+](=O)[O-])ccc3o2)cc1OC 1.87%, Cc1ccc2c(=O)cc(C(=O)NCCc3ccc(S(N)(=O)=O)cc3)oc2c1C 0.5%, CC(C)Cc1nnc(NC(=O)CN2C(=O)NC3(CCCCC3)C2=O)s1 -3.19%, COc1ccc(/C=N/NC(=O)c2ccc3c(c2)OCCO3)c(OC)c1 2.94%, O=C(Nc1ccccc1)c1ccccc1NC(=O)C(F)(F)F -1.41%, Cc1nc2cc(NC(=O)NC3CC3)ccc2n1C -3.15%, Cc1nc(-c2ccc([N+](=O)[O-])cc2)c(-c2ccccc2)o1 10.2%, CCCCOc1ccc(-c2nnc(-c3ccco3)o2)cc1 -4.76%, NNC(=O)c1nnn(-c2nonc2N)c1CN1CCCC1 2.68%, NS(=O)(=O)c1cccc(NC(=O)CSc2nc3ccccc3n2-c2ccccc2)c1 2.1%, COc1cccc(OCCOc2cccc(/C=N/n3cnnc3)c2)c1 10.3%, Cc1ccc(N/C=C/C(=O)c2ccccc2)cc1C -2.61%, COCc1nnc(NC(=O)c2ccc3c(c2)OCO3)s1 -2.47%, CCCCNC(=O)C(=O)c1ccccc1NC(C)=O 4.09%, Cc1nc(COc2cc3oc(=O)cc(C)c3cc2Cl)cs1 1.76%, CCOc1ccc(-n2c(SCC(N)=O)nnc2-c2ccco2)cc1 7.02%, COc1cc(CNC2CCCC2)c(Br)cc1OCc1ccccc1 -1.4%, Cc1sc2nc(COC(=O)C(NC(=O)c3ccc(Cl)cc3Cl)C(C)C)[nH]c(=O)c2c1C (centres undefined) -3.91%, O=C(C1CCCN(S(=O)(=O)c2ccc([N+](=O)[O-])cc2)C1)N1CCCCC1 (centres undefined) 6.54%, Cc1ccc(S(=O)(=O)c2c(N)n(C)c3nc4ccccc4nc23)cc1 -1.87%, Cc1ccc(C(=O)Nc2ccc(C)c(S(=O)(=O)N(C)C)c2)s1 0.01%, Cc1cccnc1CCNC(=O)C1CCC(=O)N(Cc2cccc(F)c2)C1 (centres undefined) -3.21%, N#C[C@]1(S(=O)(=O)c2ccccc2)C[C@@H]2ON=C(c3cccc(Br)c3)[C@@H]2C1 0.82%, COc1cc(OC)c(C(=S)N2CCCC2)cc1OC -0.17%, Clc1ccc(-c2ncc3ccccn23)c(Cl)c1 4.35%, CSc1ccccc1NC(=O)c1cc(Cl)sc1Cl 2.29%, COc1ccc(C(=O)O/N=C(\N)c2ccccn2)cc1[N+](=O)[O-] -3.48%, COc1ccc(C(=O)N[C@H](C(=O)NCc2ccccc2)C(C)C)cc1 -4.29%, O=C(O)c1cc2c(cc1NC(=O)c1c(F)cccc1Cl)OCCCO2 1.02%, COc1ccc(C(C(=O)NC2CCCC2)N(CCCO)C(=O)Cn2nnc(-c3ccc(C)o3)n2)cc1 (centres undefined) -2.61%, O=C(c1noc2c1CCCC2)N1CCc2ccccc2C1 3.28%, COc1ccc(CCNC(=O)C(=O)NCC2OCCN2S(=O)(=O)c2ccc(OC)c(C)c2)cc1 (centres undefined) 3.33%, O=c1c2ccccc2nc(N/N=C/c2ccccc2)n1O -0.57%, O=C(C1CCN(Cc2ccc(Cl)cc2)CC1)N1CCN(Cc2ccc3c(c2)OCO3)CC1 3.57%, CN(CC1CCCN(CCc2cccc(C(F)(F)F)c2)C1)C(=O)c1ccc2nc[nH]c2c1 (centres undefined) -5.74%, COc1ccc(CNC(=O)c2ccc3oc(C(C)C)nc3c2)cc1 -4.27%, CCOC(=O)C1=C(CCc2ccccc2)NC(=O)NC1c1ccc2ccccc2c1 (centres undefined) 2.66%, O=C(CN1CCN(C(=O)C2CCCO2)CC1)Nc1c(Cl)cccc1Cl (centres undefined) -1.9%, CCOC(=O)C1CCN(S(=O)(=O)c2c(C)noc2C)CC1 -1.41%, Cc1cc(C)n2nc(SCC(=O)NC(=O)NCc3ccco3)nc2n1 0.53%, O=C(Oc1cccc(C(=S)N2CCOCC2)c1)c1cccc(Cl)c1 -2.58%, O=C(NCc1ccco1)/C(=C\c1cccc([N+](=O)[O-])c1)NC(=O)c1ccco1 -0.13%, O=C(CC(n1cncn1)C(Cl)(Cl)Cl)c1ccc([N+](=O)[O-])cc1 (centres undefined) -0.82%, O=C(CSC(=S)N1CCOCC1)c1cc(Br)cc(Br)c1O -0.31%, O=C(C1CCC(=O)N(C2CC2)C1)N1CCN(c2ccc(Cl)cc2)CC1 (centres undefined) 0.69%, Cc1ccc(SCCC(=O)OCC(=O)Nc2ncc(Cl)cc2Cl)cc1 3.89%, O=C(NCc1cccnc1)c1ccccc1NC(=O)c1c(F)cccc1F -0.75%, COc1ccc(NC(=O)NCc2ccc3c(c2)OCO3)c(OC)c1 -7.38%, CN(Cc1ccccc1)C(=O)C1CCCN(c2ncnc3c2nc2n3CCCCC2)C1 (centres undefined) -4.53%, CCOC(=O)CSc1nc(N2CCOCC2)c2c(c1C#N)CC(C(C)C)OC2 (centres undefined) 0.22%, CCS(=O)(=O)N1CCCC(C(=O)NCc2ccc(C)cc2)C1 (centres undefined) -1.37%, CCOc1ncccc1C(=O)OCc1cn2cc(Cl)ccc2n1 -0.94%, Cc1ccc(NC(=O)C(CC(=O)O)C2CCCO2)c(C)c1 (centres undefined) -2.07%, COc1ccccc1C(=O)Nc1cccc(C(=O)N2CCOCC2)c1 -1.04%, CCOC(=O)C(C)Sc1nc2ccccc2c(=O)n1CC1CCCCC1 (centres undefined) 2.53%, COc1cc(C2C(C(=O)OCCC#N)=C(C)NC3=C2S(=O)(=O)c2ccccc23)cc(OC)c1OC (centres undefined) 3.37%, CCOc1ccc(OCC(=O)Nc2c3c(nn2C(C)(C)C)CS(=O)(=O)C3)cc1 4.2%, CCOC(=O)C1CCN(Cc2c(C(=O)N3CCOCC3)nc3c(C)cccn23)CC1 13.2%, CCOC(=O)C1=C(c2ccccc2)NC(=S)NC1c1ccc(Cl)cc1 (centres undefined) 2.24%, COc1ccc(NC(=O)c2ccco2)cc1NC(=O)c1ccc(C#N)cc1F -0.59%, Cc1cc(C(=O)CCl)c(C)n1CC1COc2ccccc2O1 (centres undefined) 4.06%, Cc1cccc(C(=O)N2CCCC(Nc3ccc(C(C)C)cc3)C2)n1 (centres undefined) 2.58%, COc1cc(C2CC(=O)c3cnc(NC(C)=O)nc3C2)cc(OC)c1OC (centres undefined) -1.32%, Cc1ccc(/C=C2/SC(=S)N(CCC(=O)NCCCN3CCOCC3)C2=O)cc1 -1.06%, Cc1ccc(-n2c(C)cc(C(=O)CN3C(=O)C(=O)N(C4CCCC4)C3=O)c2C)cc1 -3.59%, CCOC(=O)Cn1c(=O)n(Cc2ccc(OC)cc2)c(=O)c2cccnc21 -2.48%, CSc1nnc2ccc(-c3ccc(C)cc3)nn12 -5.22%, COc1ccc(C(=O)Nc2ccccc2C(=O)NCc2ccco2)cc1 -2.57%, O=C(NC1=NCCS1)[C@H](Cc1ccccc1)N1C(=O)c2ccccc2C1=O 3.87%, Clc1ccc(Nc2nc(-c3cccs3)cs2)nc1 6.93%

inhibition, active:
O=C(Nc1cccnc1)c1noc2c1CCCCC2 39.9%, O=[N+]([O-])/C=C/c1ccc2c(ccn2Cc2ccccc2)c1 21.8%, CCN(CC)CCn1c(N)c(S(=O)(=O)c2ccccc2)c2nc3ccccc3nc21 22.7%, Cc1ccc(-c2cn3cc([N+](=O)[O-])ccc3n2)cc1 26.2%, CCCCOCCCNC(=O)c1ccccc1OCC 29.5%, Cc1cccc(NC(=O)/C=C/c2ccc3c(c2)OCO3)n1 22.8%, Cc1ccc(C(=O)COC(=O)c2cccc(N3C(=O)c4c(C)nc5ccccc5c4C3=O)c2)cc1C 21.8%, Cc1nc2ccc(C(=O)O)cc2[nH]1 31.3%, Cn1c(-c2ccco2)nc2cc3ccccc3cc21 37.7%, CC(C)CNC(=O)CC(NCC(C)C)C(=O)O (centres undefined) 21.9%, Cc1nn(CC(=O)Nc2ccc(F)cc2)c(=O)c2ccccc12 31.8%, Cc1cnc(NC(=O)c2ccccn2)s1 21%, CCc1ccc2oc(-c3ccc(N)cc3)nc2c1 26.4%, COC(=O)c1sc(NC(=O)c2ccc(OC)cc2OC)nc1C 36.3%, CCN(CCCNC(=O)c1ccc2c(c1)NC(=O)CN2C)c1cccc(C)c1 19.6%, CCOC(=O)c1nc(C)n(-c2ccc(Cl)cc2Cl)n1 17.8%, Oc1c(C=Nc2cccc3nsnc23)ccc2ccccc12 36.7%, Cc1ccc(SCC(=O)NC(=O)NCc2ccco2)c(C)c1 16.6%
